A short description of assay [1]: qHTS of pediatric cancer cell lines to identify multiple opportunities for drug repurposing: Primary screen for A673 cells (AID 1347092). Also: nearly all actives have a fitted effect of over 45% in size. Also: potency is read from the fitted curve at half-maximal effect. Summed up:
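A673 cells (500-1,000 cells/well in growth media) were pre-incubated 5 h at 37 degrees C, then exposed to compounds for 48 h. Viability was read as CellTiter-Glo luminescence; concentration-response curves came directly from the primary screen.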
For orientation: In qHTS, concentration-response curves come from the screen itself.

Assay [2] is described as follows: qHTS of pediatric cancer cell lines to identify multiple opportunities for drug repurposing: Primary screen for BT-37 cells (AID 1347094). Also: series mostly up to about 57 µM. Summed up: (§1)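 Primary screen of approved and investigational compounds on cells in growth media at 37 degrees C, 5% CO2. MIPE set at 11-point and NPC set at 8-point dilutions; viability scored by ATP-based luminescence at 48 hours.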

The nature of assay [3]: qHTS of pediatric cancer cell lines to identify multiple opportunities for drug repurposing: Primary screen for NB-EBc1 cells (AID 1347095). Also: potency is read from the fitted curve at half-maximal effect. The method in brief:
as §1

Assay [4] is described as follows: qHTS of pediatric cancer cell lines to identify multiple opportunities for drug repurposing: Primary screen for U-2 OS cells (AID 1347096). Also: nearly all actives have a fitted effect of over 50% in size. Also: potency is read from the fitted curve at half-maximal effect. Summed up: (§2)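 Viability after 48 h compound treatment at 37C, 500-1,000 cells/well, read as ATP luminescence with CellTiter-Glo. Primary screens used 11-point (MIPE, 0.78 nM-46 µM) or 8-point (NPC, 0.59 nM-46 µM) final concentrations; follow-up screens used 11-point dilutions.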

Assay [5] is described as follows: qHTS of pediatric cancer cell lines to identify multiple opportunities for drug repurposing: Primary screen for Saos-2 cells (AID 1347097). Also: nearly all actives have a fitted effect of over 40% in size. Also: potency is read from the fitted curve at half-maximal effect. The method in brief: as §1
Assay [6] can be described thus: qHTS of pediatric cancer cell lines to identify multiple opportunities for drug repurposing: Primary screen for SK-N-SH cells (AID 1347098). Also: nearly all actives have a fitted effect of over 65% in size. Also: potency is read from the fitted curve at half-maximal effect. The method in brief:
(§3)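 Cells (500-1,000/well) rested 5 h, then received compounds for 48 h; metabolically active cells were measured by CellTiter-Glo luminescence. Final concentrations spanned up to 46 µM (MIPE, 11-point) or 0.59 nM-46 µM (NPC, 8-point) in primary screens, 11-point in follow-ups.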

A short description of assay [7]: qHTS of pediatric cancer cell lines to identify multiple opportunities for drug repurposing: Primary screen for NB1643 cells (AID 1347099). Also: nearly all actives have a fitted effect of over 50% in size. Also: potency is read from the fitted curve at half-maximal effect. The method in brief: as §1
Assay [8] in a line: qHTS of pediatric cancer cell lines to identify multiple opportunities for drug repurposing: Primary screen for LAN-5 cells (AID 1347100). Also: potency is read from the fitted curve at half-maximal effect. The method in brief: as §2
Assay [9] is described as follows: qHTS of pediatric cancer cell lines to identify multiple opportunities for drug repurposing: Primary screen for BT-12 cells (AID 1347101). Also: nearly all actives have a fitted effect of over 25% in size. Also: potency is read from the fitted curve at half-maximal effect. Summed up: as §3
Assay [10] in a line: qHTS of pediatric cancer cell lines to identify multiple opportunities for drug repurposing: Primary screen for Rh18 cells (AID 1347102). Also: nearly all actives have a fitted effect of over 65% in size. Also: potency is read from the fitted curve at half-maximal effect. Summed up: as §2
The nature of assay [11]: qHTS of pediatric cancer cell lines to identify multiple opportunities for drug repurposing: Primary screen for OHS-50 cells (AID 1347103). Also: nearly all actives have a fitted effect of over 40% in size. Also: potency is read from the fitted curve at half-maximal effect. Summed up:
as §3

Assay [12] is described as follows: qHTS of pediatric cancer cell lines to identify multiple opportunities for drug repurposing: Primary screen for RD cells (AID 1347104). Also: nearly all actives have a fitted effect of over 55% in size. Also: potency is read from the fitted curve at half-maximal effect. The method in brief: as §1
Assay [13] can be described thus: qHTS of pediatric cancer cell lines to identify multiple opportunities for drug repurposing: Primary screen for MG 63 (6-TG R) cells (AID 1347105). Also: nearly all actives have a fitted effect of over 50% in size. Also: potency is read from the fitted curve at half-maximal effect. The method in brief: as §1
Assay [14] can be described thus: qHTS of pediatric cancer cell lines to identify multiple opportunities for drug repurposing: Primary screen for control Hh wild type fibroblast cells (AID 1347106).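 Also: series mostly up to about 46 µM; a drop in luminescence marks cytotoxicity and a rise apparent proliferation; nearly all actives have a fitted effect of over 55% in size.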 Summed up: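 Cells (500-1,000/well) in growth media were settled 5 h at 37 degrees C, then given compounds for 48 h. Viability was read as CellTiter-Glo luminescence. Primary runs used MIPE at 11 points (0.78 nM-46 µM) and NPC at 8 points (0.59 nM-46 µM); follow-ups used 11 points.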

Assay [15] is described as follows: qHTS of pediatric cancer cell lines to identify multiple opportunities for drug repurposing: Primary screen for Rh30 cells (AID 1347107). Also: series mostly up to about 46 µM; nearly all actives have a fitted effect of over 75% in size. Summed up:
as §2

Assay [16] can be described thus: qHTS of pediatric cancer cell lines to identify multiple opportunities for drug repurposing: Primary screen for Rh41 cells (AID 1347108).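 Also: series mostly up to about 46 µM; luminescence drop marks cytotoxic hits; nearly all actives have a fitted effect of over 70% in size.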 Summed up: as §1
Assay [17] is described as follows: qHTS of pediatric cancer cell lines to identify multiple opportunities for drug repurposing: Primary screen for SK-N-MC cells (AID 1347093). Also: potency is read from the fitted curve at half-maximal effect. Summed up:
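Metabolically active cells were quantified by ATP-dependent luminescence (CellTiter-Glo, 15 min at room temperature) following 48 h treatment. Cells had been plated at 500-1,000 per well and settled for 5 h beforehand.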

Assay [18] can be described thus: qHTS of pediatric cancer cell lines to identify multiple opportunities for drug repurposing: Confirmatory screen for NB1643 cells (AID 1347109). Also: nearly all actives have a fitted effect of over 45% in size. Also: potency is read from the fitted curve at half-maximal effect. Summed up:
as §2

A short description of assay [19]: qHTS of pediatric cancer cell lines to identify multiple opportunities for drug repurposing: Confirmatory screen for SK-N-MC cells (AID 1347111).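 Also: potency is read from the fitted curve at half-maximal effect; cells exposed to compound for 48 h before the readout; nearly all actives have a fitted effect of over 70% in size.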 The method in brief: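 SK-N-MC cells at 500-1,000 cells/well in growth media were pre-incubated 5 h, then exposed to compounds at 11-point dilutions for 48 h at 37 degrees C, 5% CO2. Viability was read as CellTiter-Glo luminescence.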

Assay [20] in a line: qHTS of pediatric cancer cell lines to identify multiple opportunities for drug repurposing: Confirmatory screen for BT-12 cells (AID 1347112). Also: nearly all actives have a fitted effect of over 55% in size. The method in brief: as §2

Each structure is given as a SMILES string. Several values for one entry are separate records, joined by “and”; a condition that tells them apart may be missing. Equal entries are not always repeated. Inconclusive results are not listed. Activity calls are given as the source filed them. Calls follow the shape of the dose curve; as a rule, active = well fitted curve in the direction sought with a large enough effect; inconclusive = small, poorly fitted or top-dose-only effect, or another doubt; inactive = no such curve, though single readings can be large; an effect the other way counts as inactive or inconclusive.

With `O=c1[nH]cnc2[nH]ncc12`, the Potency result in assay [1], in assay [2], in [3], in assay [4], in assay [5] and in assay [6] was “inactive” each time. Besides, the Potency result in assay [7], in assay [8], in assay [9], in assay [10], in assay [12] and in [13] was “inactive” each time. Further, the Potency result in assay [14], in [15] and in assay [16] was “inactive” throughout. Besides, in assay [11], the Potency is 21.7 µM (active).
Take `Clc1cccc(Cl)c1NC1=NCCN1`: the Potency result in [1], in [2], in assay [3], in [4], in assay [5] and in assay [6] was “inactive” throughout. Moreover, the Potency entry in assay [7], in assay [8], in [9], in [10], in assay [11] and in [12] was “inactive” throughout. Moreover, the Potency entry in [13], in assay [14], in assay [15] and in assay [16] was “inactive” throughout.
In the case of `Clc1ccc(Nc2nnc(Cc3ccncc3)c3ccccc23)cc1`, the Potency is 2.35 µM (active) in assay [17], 21.7 µM (active) in [6] and 19.5 µM (active) in [11]. Besides, the Potency result in assay [3], in assay [4], in [5], in [7], in assay [8] and in [12] was “inactive” in each case. In addition, the Potency entry in [14], in [15] and in assay [16] was “inactive” throughout.
As for `Cc1cc(-c2ccc(CC(=O)Nc3ccc(-c4cccnc4)cc3)cc2)ccn1`, in assay [1], the Potency is 23.5 µM (active). Moreover, the Potency entry in assay [2], in [10], in assay [13] and in assay [14] was “inactive” throughout.
As to `S=C(NCc1ccc2c(c1)OCO2)N1CCN(c2ncnc3c2oc2ccccc23)CC1`, the Potency in assay [1] is 1.71 µM (active); in assay [7], 8.55 µM (active); in assay [8], 30.3 µM (active); in assay [11] it was 1.98 µM (active). The Potency entry in assay [6], in [13], in assay [14] and in assay [15] was “inactive” each time.
Consider `Cn1c(=O)c(F)c(Nc2ccc(I)cc2F)c2c(=O)n(C[C@@H](O)CO)cnc21`, for which the Potency entry in assay [1], in [11], in assay [13] and in assay [15] was “inactive” in each case. Further, the Potency in assay [4] is 5.9 µM (active); in assay [6] it was 6.81 µM (active); in assay [10], 20.9 µM (active); in [12] it was 29.6 nM (active).
As to `Nc1nc2[nH]cc(CCc3ccc(C(=O)N[C@@H](CCC(=O)O)C(=O)O)cc3)c2c(=O)[nH]1`, the Potency in assay [17] was 0.132 µM (active); in assay [3], 1.48 µM (active); in assay [18], 20.8 µM (active); in [19] it was 0.147 µM (active). For the same compound, the Potency entry in assay [2], in assay [4], in assay [6], in [7], in [8] and in assay [9] was “inactive” each time. Also, the Potency entry in assay [10], in [11], in [14], in [15] and in assay [20] was “inactive” throughout.
As for `OCCn1cc(-c2cnc3nnn(Cc4ccc5ncccc5c4)c3n2)cn1`, the Potency result in [1], in assay [3], in [4], in assay [5], in assay [6] and in [7] was “inactive” each time. In addition, the Potency entry in assay [8], in [9], in assay [10], in assay [11], in assay [12] and in assay [13] was “inactive” in each case. In addition, the Potency result in assay [14] and in assay [15] was “inactive” in each case.
As to `CS(=O)(=O)c1ccc(C(=O)Nc2ccc(Cl)c(-c3ccccn3)c2)c(Cl)c1`, the Potency in assay [17] was 2.64 µM (active). Besides, the Potency result in assay [2], in assay [3], in assay [4], in assay [6], in assay [8] and in assay [10] was “inactive” each time. Moreover, the Potency entry in assay [11], in assay [12], in [14], in assay [15] and in assay [20] was “inactive” in each case.
Take `NC(=O)c1ccc(-c2nc(-c3ccc4c(c3)OCO4)c(-c3ccccn3)[nH]2)cc1`: the Potency entry in [1], in assay [3], in [4], in assay [5], in [6] and in [7] was “inactive” in each case. Further, the Potency entry in assay [8], in assay [9], in [10], in [11], in assay [12] and in [13] was “inactive” each time. Further, the Potency entry in assay [14], in [15] and in assay [16] was “inactive” each time.
`O=C(Nc1cccnc1)N1CCC(Cc2cccc(Oc3ccc(C(F)(F)F)cn3)c2)CC1`: the results for the Potency in [1], in [9] and in assay [11] were 11.8 µM (active), 10.9 µM (active) and 10.9 µM (active), respectively. Besides, the Potency result in [4], in [6], in [7], in assay [10], in assay [13] and in assay [14] was “inactive” in each case. In assay [16], the Potency result is “inactive”.
As to `C[C@]1(c2nc3c(C(N)=O)cccc3[nH]2)CCCN1`, the values for the Potency in assay [1], in [5] and in assay [7] were 14.8 µM (active), 20.9 µM (active) and 9.35 µM (active), respectively. The Potency result in assay [4], in assay [10], in assay [13], in [14] and in assay [18] was “inactive” each time.
Consider `CCC(=O)N[C@H]1CC[C@H](C(=O)N(C)c2ccc(-c3nc4ccccc4o3)cc2)C1`, for which the Potency in assay [1] was 3.72 µM (active); in assay [6], 0.961 µM (active); in [7], 1.66 µM (active); in assay [11], 19.3 µM (active); in assay [12], 3320 nM (active). The Potency entry in assay [3], in assay [4], in assay [5], in [10] and in assay [15] was “inactive” in each case.
As to `CCN(CC)CCCC(C)Nc1ccnc2cc(Cl)ccc12` (stereo not given), the Potency in assay [1] is 2.96 µM (active); in assay [7] it was 1.48 µM (active); in assay [9] it was 3.43 µM (active); in [11], 8.63 µM (active); in assay [12], 13 µM (active) and 6.62 µM (active); in assay [13], 11.8 µM (active). Besides, the Potency result in [3], in assay [4], in [10], in assay [14], in [15] and in [16] was “inactive” in each case. The Potency result in assay [18] and in assay [20] was “inactive” throughout.
With `CCOc1cc(C=C2C(=O)N(c3ccccc3)N=C2C)cc(Cl)c1OCC(=O)OC`, the Potency in assay [17] was 11.8 µM (active); in assay [3] it was 20.9 µM (active); in assay [8], 18.7 µM (active). The Potency entry in assay [2], in [4], in assay [5], in assay [9], in [12] and in assay [14] was “inactive” each time. In addition, the Potency entry in assay [15] is “inactive”.
As for `Cc1oncc1C(=O)Nc1ccc(C(F)(F)F)cc1`, the Potency in [17] was 6.68 µM (active); in assay [19] it was 7.37 µM (active). In addition, the Potency entry in assay [2], in assay [4], in assay [5], in assay [7], in assay [8] and in assay [10] was “inactive” in each case. The Potency entry in assay [12], in assay [13], in [14], in [15], in assay [16] and in assay [18] was “inactive” throughout. Besides, the Potency result in [20] is “inactive”.
For `CNCc1ccc(-c2[nH]c3cc(F)cc4c3c2CCNC4=O)cc1`, the Potency in assay [1] was 4.69 µM (active); in assay [19], 6.57 µM (active). For the same compound, the Potency entry in assay [4], in [5], in [9], in [10], in [11] and in assay [13] was “inactive” in each case. For the same compound, the Potency entry in assay [14], in assay [15], in assay [16] and in [20] was “inactive” throughout.

(Values after PubChem BioAssay (NCATS).)
